This is a sample that favours compounds with a hit; in the whole collection about 2.2% have one here.
Mito fusion yeast – inhibitors of mitochondrial division or activators of mitochondrial fusion. S. cerevisiae fusion-defective mutant growth rescue, CellTiterGlo 48 h. Potency, µM (titrated, usually from 46.1 µM), for inactives: at the top dose growth rescue (activation), most hits filed as activators. hit rate 0.23% among 320,000; note: % of control where 0% means no effect; nearly all actives have a fitted effect of over 45% in size
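Compounds are tested for their ability to restore growth of mitochondrial fusion-defective yeast strains at non-permissive 37C in YPEG medium over 48 hours. Viability is quantified by luciferase luminescence.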
Abeta rescue – A-beta toxicity reversal in yeast; AID 1347071; Potency, µM (series often up to 46.1 µM), most hits filed as activators; hit rate 0.063% among 410,000; yeast expressing A-beta42, growth rescue, OD600, 48 h; response scale: 0% DMSO, 100% iron-clioquinol control; note: nearly all actives have a fitted effect of over 55% in size
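Growth rescue measured by 600 nm absorbance after 48 h yeast culture at 30 C with compound. Values normalized between DMSO and an equimolar ferric chloride plus clioquinol control.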
FUS suppressor – FUS proteinopathy suppression in yeast. S. cerevisiae FUS-expressing, growth rescue, OD600, 24 h. Potency, µM (doses to about 76.6 µM), most hits filed as activators. hit rate 0.24% among 390,000. AID 1347120;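 note: plate controls were DMSO vehicle for no effect and reference control for full effect; nearly all actives have a fitted effect of over 55% in size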
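FUS-expressing yeast, raffinose-pregrown, induced in 2% galactose minimal medium at OD 0.005; compounds in a dilution series, 24hr at 30C. Growth restoration read as absorbance at 600 nm. CP55940 positive control, DMSO negative.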
TDP-43 yeast inh – inhibitors of TDP-43 toxicity in yeast. Potency, µM (titrated, usually from 46.1 µM), for inactives: at the top dose growth rescue (activation), usual class: activators. hit rate 1.8% among 410,000. TDP-43 expressing yeast growth rescue, BacTiter-Glo, 24 h; note: % of control where 0% means no effect; nearly all actives have a fitted effect of over 50% in size
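Galactose-induced TDP-43 yeast, OD600=0.02, compound pinned; 24 hr, 30 deg C; BacTiter-Glo luminescence for growth. Inhibitors of TDP-43 toxicity read as activators.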
aSyn rescue – rescues yeast growth from alpha-synuclein toxicity; AID 652106; Potency, µM (titrated, usually from 46.1 µM), inactives show at the highest dose growth rescue (activation), usual class: activators; hit rate 0.14% among 370,000; Yeast expressing alpha-synuclein, growth rescue, BacTiter-Glo, 24 h; note: % of control where 0% means no effect; nearly all actives have a fitted effect of over 65% in size
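Screening used galactose-induced yeast with toxic alpha-synuclein levels, exposed to compound for 24 hr at 30 deg C. Cell growth, read with BacTiter-Glo luminescence, gave the measured signal.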
* marks the source's active call; other numbers are inactive results; [ ] = dose if it differs, or a comment. Calls come from the whole dose curve; as a rule, active = well fitted curve in the direction sought with a large enough effect; inconclusive = small, poorly fitted or top-dose-only effect, or another doubt; inactive = no such curve, though single readings can be large; an effect the other way counts as inactive or inconclusive. Potency is the fitted concentration of half-maximal effect.

`CCN(Cc1ccccc1)C(=S)NC(=O)c1ccccc1Br` gave Mito fusion yeast 2%, Abeta rescue 10µM*, FUS suppressor inactive, TDP-43 yeast inh 24% and aSyn rescue 12%.
For O=C(Nc1cc(-c2nc3ccccc3o2)ccc1Cl)c1ccc(Br)o1 the results were Abeta rescue inactive, FUS suppressor inactive and TDP-43 yeast inh 11%.
Screening O=C(Nc1ccccc1-c1cn2c(CN3CCNCC3)csc2n1)c1cnc2ccccc2n1 returned aSyn rescue 4%.
For O=S(=O)(c1ccc(F)cc1)n1c(CN2CCOCC2)nc2ccccc21 the results were FUS suppressor inactive.
`Cc1ccc(S(=O)(=O)N2CCN(C(=O)COC(=O)CCOc3cc(C)ccc3C)CC2)c(C)c1` gave Abeta rescue inconclusive, TDP-43 yeast inh 1% and aSyn rescue 10%.
O=C(/C=C/c1ccc(F)cc1)NC(=S)NNC(=O)[C@H]1C[C@@H]1c1ccccc1 was read as Mito fusion yeast -11%, Abeta rescue inconclusive, FUS suppressor inactive, TDP-43 yeast inh 6.3µM* and aSyn rescue 10µM*.
For C(=NN=C1c2ccccc2-c2ccccc21)c1c[nH]c2ccccc12 the results were Abeta rescue inactive, TDP-43 yeast inh 13µM* and aSyn rescue 21%.
CCn1c(/C=C/c2ccccc2C)nc2ccccc2c1=O was read as Mito fusion yeast 2%, Abeta rescue inactive, FUS suppressor inactive, TDP-43 yeast inh 29% and aSyn rescue -2%.
CC(C)(C)c1csc(NC(=O)c2ccc(Cl)s2)n1 was read as Mito fusion yeast 17%, Abeta rescue inactive, FUS suppressor inactive, TDP-43 yeast inh inconclusive and aSyn rescue -35%.
COc1ccc(-c2csc(C(O)c3ccc(F)cc3)n2)cc1 (stereo not given) was read as Abeta rescue inactive, FUS suppressor inactive, TDP-43 yeast inh 22µM* and aSyn rescue inconclusive.
Screening CCCCN(CCCC)C1=C(C(=O)c2ccccc2)N(CC)S(=O)(=O)c2ccccc21 returned Abeta rescue inconclusive, FUS suppressor inactive, TDP-43 yeast inh inconclusive and aSyn rescue inconclusive.
Screening Cc1cc(N2CCOCC2)n2ncc(-c3ccccc3Cl)c2n1 returned Mito fusion yeast 13%, Abeta rescue inactive, FUS suppressor inactive, TDP-43 yeast inh 13µM* and aSyn rescue 11%.
Screening CCC(=O)OCn1nnc2ccccc2c1=O returned Mito fusion yeast 7%, Abeta rescue inactive, FUS suppressor inactive, TDP-43 yeast inh 14% and aSyn rescue 0%.
Cc1cc(C)c(C(N)=O)c(SCC(=O)c2cc(C)n(-c3cc(C)on3)c2C)n1 was read as Abeta rescue inactive, FUS suppressor inactive, TDP-43 yeast inh 35µM* and aSyn rescue 6%.
`CCCc1cc(=O)[nH]c(-n2[nH]c3c(c2=O)CCCC3)n1` gave Mito fusion yeast -1%, Abeta rescue inconclusive, FUS suppressor inactive, TDP-43 yeast inh -19% and aSyn rescue 25µM*.
`CCC(C(=O)Nc1cc(F)ccc1F)n1nc(C)c2c(C)n(-c3ccc(C)cc3)nc2c1=O` (stereo not given) gave Mito fusion yeast 9%, Abeta rescue inactive, FUS suppressor inconclusive, TDP-43 yeast inh inconclusive and aSyn rescue 2%.
`CCn1cc(C(=O)N(C)Cc2ccccc2)c(=O)c2cc(S(=O)(=O)N3CCc4ccccc4C3)ccc21` gave Abeta rescue inactive, FUS suppressor inconclusive and TDP-43 yeast inh -1%.
`COc1cc(-c2cc(OC)c3c(C)oc(C)c3c(=O)c2)ccc1OC(=O)c1cccc(Cl)c1` gave Abeta rescue inactive, FUS suppressor inconclusive and TDP-43 yeast inh 20µM*.
Screening Cc1ccc(Nc2n[nH]c(C)c2[N+](=O)[O-])cc1 returned Mito fusion yeast 9%, Abeta rescue inactive, FUS suppressor inactive, TDP-43 yeast inh -14% and aSyn rescue -16%.
For COCCNC(=O)C1CCN(Cc2cc3ccccc3n2Cc2ccc(C)cc2)CC1 the results were Abeta rescue inactive, FUS suppressor inactive and TDP-43 yeast inh 21%.
CCCCC(=O)OC1=C(C(C)=O)N(Cc2ccccc2)S(=O)(=O)c2ccccc21 was read as Abeta rescue inactive, FUS suppressor inactive and TDP-43 yeast inh inconclusive.
`O=S(=O)(NCCc1cn(S(=O)(=O)c2ccccc2)c2ccccc12)c1ccccc1` gave aSyn rescue 2%.
NNC(=O)c1cc2ccccc2[nH]1 was read as Mito fusion yeast -5%, Abeta rescue inactive, FUS suppressor inactive and aSyn rescue -15%.
Screening O=C(Nc1ccccc1[N+](=O)[O-])NC1CCCCN(Cc2ccc(Cl)cc2)C1=O (stereo not given) returned FUS suppressor inactive.
`COc1ccccc1NC(=O)CSc1nc2c(oc3ccccc32)c(=O)n1Cc1ccco1` gave Abeta rescue inactive, FUS suppressor inactive and TDP-43 yeast inh 21%.
Screening CC(=O)Nc1nc(-c2cccs2)cs1 returned Mito fusion yeast 1%, Abeta rescue inactive, FUS suppressor inactive, TDP-43 yeast inh 16% and aSyn rescue 0%.
Screening CCc1ccc(OCC(=O)Nc2cc(-c3ccc(C)cc3)no2)cc1 returned Abeta rescue inactive, FUS suppressor inactive and TDP-43 yeast inh 17%.
O=C(N/N=C/c1ccc(Cl)cc1)Nc1ccccc1 was read as Mito fusion yeast -7%, Abeta rescue inactive, FUS suppressor inactive, TDP-43 yeast inh 2.8µM* and aSyn rescue 12%.
Screening Cc1cccc(NC(=O)c2nc(S(C)(=O)=O)ncc2Cl)c1 returned Abeta rescue inactive, FUS suppressor inactive and TDP-43 yeast inh 20µM*.
`Cc1cc(N2CCN(C(=O)c3cccs3)CC2)c(F)cc1[N+](=O)[O-]` gave Mito fusion yeast 21%, Abeta rescue inactive, FUS suppressor inactive, TDP-43 yeast inh 13µM* and aSyn rescue 7%.
`O=C(/C=C\c1ccccc1)Nc1ccc(NC(=O)c2ccco2)cc1` gave Mito fusion yeast 4%, Abeta rescue inactive, FUS suppressor inactive, TDP-43 yeast inh 35µM* and aSyn rescue 7%.
Screening S=C1SCN(Cc2cccnc2)CN1Cc1ccccc1 returned Mito fusion yeast 7%, Abeta rescue inactive, FUS suppressor inactive, TDP-43 yeast inh 25µM* and aSyn rescue -10%.
`COc1ccc(C)cc1NC(=O)CN1C(=O)CCc2cc(S(=O)(=O)N3CCOCC3)ccc21` gave Abeta rescue inactive, FUS suppressor inactive and TDP-43 yeast inh 22%.
`O=C(COc1ccccc1)N1CCN(c2nnc(-c3ccccc3)c3ccccc23)CC1` gave Mito fusion yeast 3%, Abeta rescue inactive, FUS suppressor inactive, TDP-43 yeast inh inconclusive and aSyn rescue 10%.

Screening results as filed in PubChem.
